Potency, activity, negative = cell killing and outcome data for 6 molecules are collected here from PubChem BioAssay (NCATS).

For one test, the system named is MCC-26. Briefly: qHTS assay to identify novel small-molecules to repurpose for Merkel cell carcinoma treatment (AID 1296009). Note: nearly all actives have a fitted effect of over 60% in size. Note: potency is the fitted concentration of half-maximal effect. To be noted: MCC and control cell lines, CellTiter-Glo viability, 72 h; series mostly up to 46 µM. The gist of the method: (§1)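 72 hr, 37 degree celsius; NPC 8-pt / MIPE 11-pt dose response; compound pinned in DMSO; CellTiter-Glo, 10 min RT, luminescence; normalized to no-cell and DMSO controls.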
(In general: qHTS replaces the single test concentration by a dilution series.)

The test system of the next test is MKL-1. The description is as above. To be noted: MCC and control cell lines, CellTiter-Glo viability, 72 h; series mostly up to 46 µM. A digest of the protocol: as §1
Background: Cellular ATP, detected with luciferase, serves as a proxy for viable cell number.

Another test concerns MKL-2. The test is described as above. To be noted: MCC and control cell lines, CellTiter-Glo viability, 72 h; series mostly up to 46 µM. The gist of the method:
as §1

For the next test, the system named is UISO. The description is as above. To be noted: MCC and control cell lines, CellTiter-Glo viability, 72 h; series mostly up to 46 µM. The gist of the method:
as §1

The subject of the next test is WaGa. The test is described as above. To be noted: MCC and control cell lines, CellTiter-Glo viability, 72 h; series mostly up to 46 µM. A digest of the protocol: as §1
For the next test, the system named is C33A. Briefly: Primary qHTS to identify gynecologic anti-cancer compounds using libraries of approved drugs and bioactive compounds (AID 1345084). Note: nearly all actives have a fitted effect of over 55% in size. The settings on record: Gynecologic cancer cell panel viability, ATPlite luminescence, 48 h; series mostly up to 57.5 µM. The gist of the method: (§2)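 48 h compound exposure at 37 C, 5% CO2; five-point qHTS. ATPlite luminescence readout of cell ATP.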

The next test relates to CAOV3. The description is as above. The settings on record: Gynecologic cancer cell panel viability, ATPlite luminescence, 48 h; series mostly up to 57.5 µM. A digest of the protocol:
as §2

Another test has as its system CASKI. The description is as above. To be noted: Gynecologic cancer cell panel viability, ATPlite luminescence, 48 h; series mostly up to 57.5 µM. The gist of the method: as §2
In the next test the test system is Es-2. The test is described as above. To be noted: Gynecologic cancer cell panel viability, ATPlite luminescence, 48 h; series mostly up to 57.5 µM. A digest of the protocol:
as §2

Another test concerns HeLa. The description is as above. The settings on record: Gynecologic cancer cell panel viability, ATPlite luminescence, 48 h; series mostly up to 57.5 µM. A digest of the protocol:
as §2

For a further test, the system named is Hek293T. The test is described as above. The settings on record: Gynecologic cancer cell panel viability, ATPlite luminescence, 48 h, control line for the selectivity index; series mostly up to 57.5 µM. The gist of the method: as §2
In the next test the test system is JEG-3. Described as above. The settings on record: Gynecologic cancer cell panel viability, ATPlite luminescence, 48 h; series mostly up to 57.5 µM. The gist of the method: as §2
The next test has as its system OV90. Described as above. The settings on record: Gynecologic cancer cell panel viability, ATPlite luminescence, 48 h; series mostly up to 57.5 µM. The gist of the method: as §2
The next test concerns PA-1. Described as above. To be noted: Gynecologic cancer cell panel viability, ATPlite luminescence, 48 h; series mostly up to 57.5 µM. A digest of the protocol:
as §2

A further test concerns SKOV3. The test is described as above. The settings on record: Gynecologic cancer cell panel viability, ATPlite luminescence, 48 h; series mostly up to 57.5 µM. A digest of the protocol: as §2
A further test deals with Tov112D. The test is described as above. To be noted: Gynecologic cancer cell panel viability, ATPlite luminescence, 48 h; series mostly up to 57.5 µM. A digest of the protocol:
as §2

Test [1] is described as follows: Drug repurposing screens with cells derived from glioblastoma tumor samples (AID 1345199). Note: nearly all actives have a fitted effect of over 40% in size. Note: potency is the fitted concentration of half-maximal effect. The settings on record: GBM patient neurospheres viability, ATP luminescence, 48 h. A digest of the protocol: (§3)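 Four patient lines of CD133+ GBM neurospheres were screened at several concentrations; hits were retested in those lines plus three slower-growing GBM lines, using 48-hour treatment and ATP-based viability.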

The next test concerns astro. The test is described as above. The settings on record: viability, ATP luminescence, 48 h; series mostly up to 45.9 µM. The gist of the method: as §3
In a further test the test system is NIH3T3. Briefly: qHTS assay to identify novel small-molecules to repurpose for Merkel cell carcinoma treatment (AID 1296009). Note: nearly all actives have a fitted effect of over 60% in size. Note: potency is the fitted concentration of half-maximal effect. To be noted: MCC and control cell lines, CellTiter-Glo viability, 72 h; at 44.8 µM (top of the series) unless noted. The gist of the method: as §1
A further test concerns Tov-21-G. Description: Primary qHTS to identify gynecologic anti-cancer compounds using libraries of approved drugs and bioactive compounds (AID 1345084). Note: nearly all actives have a fitted effect of over 55% in size. The settings on record: Gynecologic cancer cell panel viability, ATPlite luminescence, 48 h; series mostly up to 57.5 µM. A digest of the protocol:
as §2

[2] abbreviates: at 45.9 µM (top of the series), tumour line B.
The mark [3] stands for this setting: at 45.9 µM (top of the series), tumour line D.
Setting [4] is: at 46 µM (top of the series), tumour line A.
The mark [5] stands for this setting: at 46.1 µM (top of the series), tumour line C.

Where “and” joins values, the source holds several entries; their conditions need not be identical. Equal values may be shown once. Results filed as inconclusive are left out. More than one record can exist for a structure, and the calls need not agree. Calls of active or inactive are those of the source. Calls come from the whole dose curve; as a rule, active = well fitted curve in the direction sought with a large enough effect; inconclusive = small, poorly fitted or top-dose-only effect, or another doubt; inactive = no such curve, though single readings can be large; an effect the other way counts as inactive or inconclusive.
% is set by controls: 0 for no effect and ±100 for the full control effect.

As to `CS(=O)(=O)c1ccc([C@@H](O)[C@@H](CO)NC(=O)C(Cl)Cl)cc1`, the Potency entry in the test with MCC-26, with MKL-1, in the test with MKL-2, in the test with UISO, in the test with WaGa and in the test on C33A was “inactive” throughout. In addition, the Potency result in the test with CAOV3, with CASKI, in the test with Es-2, in the test on HeLa, in the test with Hek293T and in the test on JEG-3 was “inactive” throughout. Further, the Potency entry with OV90, in the test with PA-1, in the test with SKOV3, in the test with Tov112D and with astro was “inactive” throughout. Further, the activity, negative = cell killing in test [1] (at 20 µM (top of the series), tumour line C) is -12.8% (inactive); in test [1] (at 21.2 µM (top of the series), tumour line B), -9.12% (inactive); in [1] (at 21.2 µM (top of the series), tumour line D), -24.7% (inactive); in test [1] (at 21.3 µM (top of the series), tumour line A), -19.8% (inactive).

Turning to `CCN(CC)CC#CCOC(=O)C(O)(c1ccccc1)C1CCCCC1` (stereo unspecified), the Potency entry with MCC-26, in the test on MKL-1, in the test with MKL-2, in the test on UISO, with WaGa and with astro was “inactive” in each case. Moreover, in the test on NIH3T3, the molecule was classed as inactive. For the same molecule, the activity, negative = cell killing in test [1] (setting [2]) was -22.3% (inactive). In addition, the Potency was 10 µM (active) in [1] (tumour line A) and 20.6 µM (active) in [1] (tumour line C).

For `CCOCC(O)COc1ccc(NC(=O)CC[S+](C)C)cc1` (stereo unspecified), the Potency result with MCC-26, in the test on MKL-1, in the test with MKL-2, with UISO, in the test with WaGa and with C33A was “inactive” each time. Moreover, the Potency entry in the test on CAOV3, with CASKI, in the test on Es-2, in the test with HeLa, with Hek293T and in the test on JEG-3 was “inactive” throughout. The Potency result in the test with OV90, in the test on PA-1, with SKOV3, in the test with Tov-21-G, in the test with Tov112D and in the test on astro was “inactive” each time. Moreover, the activity, negative = cell killing in test [1] (setting [2]) was -7.04% (inactive); in test [1] (setting [3]) it was -30.9% (inactive); in test [1] (setting [4]), -26.7% (inactive); in [1] (setting [5]) it was -28.1% (inactive).

With `CN1CCCC(n2nc(Cc3ccc(Cl)cc3)c3ccccc3c2=O)CC1` (stereo unspecified), the Potency result in the test with MCC-26 is “inactive and 11.8 µM (active)”; in the test on MKL-1 it was 1.48 µM (active); with MKL-2 it was 15 µM (active) and 418 nM (active); in the test on UISO, 13.2 µM (active); in the test with WaGa, 0.296 µM (active); in [1] (tumour line A), 11.2 µM (active). In addition, the Potency in test [1] (tumour line D) is 14.1 µM (active). The Potency entry with C33A, with CAOV3, in the test with CASKI, in the test on Hek293T, with JEG-3 and with SKOV3 was “inactive” each time. For the same molecule, the activity, negative = cell killing in test [1] (setting [5]) was 4.16% (inactive).

Take `CC[C@H](NC(C)C)[C@H](O)c1ccc(O)c2[nH]c(=O)ccc12`: the Potency result in the test with MCC-26, in the test with MKL-1, with MKL-2, in the test with UISO, in the test with WaGa and with C33A was “inactive” in each case. Moreover, the Potency entry with CAOV3, in the test with CASKI, in the test with Es-2, with HeLa, with Hek293T and with JEG-3 was “inactive” each time. Further, the Potency result in the test with OV90, with PA-1, with SKOV3, with Tov-21-G, with Tov112D and in the test on astro was “inactive” throughout. The activity, negative = cell killing in test [1] (setting [2]) was -9.21% (inactive); in test [1] (setting [3]), -7.02% (inactive); in test [1] (setting [4]), -27% (inactive); in [1] (setting [5]), 18.7% (inactive).

`CCOC(=O)[C@H](CCc1ccccc1)N[C@H]1CS[C@H](c2cccs2)CN(CC(=O)O)C1=O`: the Potency entry with MCC-26, in the test with UISO, in the test on C33A, in the test with CAOV3, in the test on CASKI and with Es-2 was “inactive” in each case. The Potency entry in the test on HeLa, in the test on Hek293T, in the test on JEG-3, in the test on OV90, in the test on PA-1 and in the test with SKOV3 was “inactive” throughout. The Potency result in the test with Tov-21-G, in the test with Tov112D and in the test with astro was “inactive” in each case. The Potency result with MKL-1 is “inactive and 5.26 µM (active)”; in the test on MKL-2, “inactive and 1.05 µM (active)”; in the test with WaGa, “inactive and 469 nM (active)”. Further, the activity, negative = cell killing was -5.27% (inactive) in [1] (setting [2]), -7.87% (inactive) in [1] (setting [3]), -16.7% (inactive) in test [1] (setting [4]) and -21.6% (inactive) in test [1] (setting [5]).
